# Assay results reported in PubChem BioAssay (Tox21).
# A number with no mark means an inactive call. Records with an inconclusive call do not appear. Where a call stands in place of a potency, no number is given. The source made the active and inactive calls. Unless noted, calls come from the whole dose curve; as a rule, active = well fitted curve in the direction sought with a large enough effect in the repeat runs; inconclusive = weak or mixed curves; inactive = no such curve, though single readings can be large; an effect the other way counts as inactive or inconclusive.
# Tests used:
# [1] = qHTS assay to test for compound auto fluorescence at 535 nm (green) in HEK293 cells (AID 720680)
# [2] = qHTS assay to test for compound auto fluorescence at 460 nm (blue) in HEK293 cell free culture (AID 720681)
# How it was run: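 Compounds were added to cell-free DMEM with 10% FBS and fluorescence read directly. The blue channel used 405 nm excitation and 460 nm emission, with triamterene as the reference fluorophore.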
# [3] = qHTS assay to test for compound auto fluorescence at 590 nm (red) in HEK293 cell free culture (AID 720683)
# How it was run: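 Cell-free wells of DMEM with 10% FBS received compound, and intrinsic fluorescence was read at excitation/emission 540/590 nm. Values expressed as equivalence to Rose Bengal sodium.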
# [4] = qHTS assay to test for compound auto fluorescence at 590 nm (red) in HepG2 cell free culture (AID 720684)
# How it was run: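 Compounds are added to culture medium (MEM, 10% FBS) lacking cells, then fluorescence is read at excitation 540 nm, emission 590 nm, with Rose Bengal sodium as the equivalency standard.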
# [5] = qHTS assay to test for compound auto fluorescence at 460 nm (blue) in HepG2 cell free culture (AID 720685)
# How it was run: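 Compound (23 nL) or DMSO pinned into cell-free MEM with 10% FBS; blue fluorescence read at 405/460 nm excitation/emission, expressed as auto-fluorescence equivalency to triamterene.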
# [6] = qHTS assay to test for compound auto fluorescence at 535 nm (green) in HepG2 cell free culture (AID 720686)
# [7] = qHTS assay to test for compound auto fluorescence at 460 nm (blue) in HepG2 cells (AID 720687)
# How it was run: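 HepG2 cells in MEM with 10% FBS, attached overnight at 37 C, were exposed to compound or DMSO for 1 hr at 37 C, 5% CO2. Blue fluorescence was read at 405/460 nm, with triamterene as reference fluorophore.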
# [8] = target: Glucocorticoid receptor (Homo sapiens) (UniProt P04150); assay: qHTS assay to identify small molecule agonists of the glucocorticoid receptor (GR) signaling pathway (AID 720691; active = well fitted activation curve with a large enough effect in the signal ratio in the repeat runs, not every such curve was filed as active; the % refers to the signal ratio)
# Glucocorticoid receptor (Homo sapiens), sequence (P04150 whole entry, looked up): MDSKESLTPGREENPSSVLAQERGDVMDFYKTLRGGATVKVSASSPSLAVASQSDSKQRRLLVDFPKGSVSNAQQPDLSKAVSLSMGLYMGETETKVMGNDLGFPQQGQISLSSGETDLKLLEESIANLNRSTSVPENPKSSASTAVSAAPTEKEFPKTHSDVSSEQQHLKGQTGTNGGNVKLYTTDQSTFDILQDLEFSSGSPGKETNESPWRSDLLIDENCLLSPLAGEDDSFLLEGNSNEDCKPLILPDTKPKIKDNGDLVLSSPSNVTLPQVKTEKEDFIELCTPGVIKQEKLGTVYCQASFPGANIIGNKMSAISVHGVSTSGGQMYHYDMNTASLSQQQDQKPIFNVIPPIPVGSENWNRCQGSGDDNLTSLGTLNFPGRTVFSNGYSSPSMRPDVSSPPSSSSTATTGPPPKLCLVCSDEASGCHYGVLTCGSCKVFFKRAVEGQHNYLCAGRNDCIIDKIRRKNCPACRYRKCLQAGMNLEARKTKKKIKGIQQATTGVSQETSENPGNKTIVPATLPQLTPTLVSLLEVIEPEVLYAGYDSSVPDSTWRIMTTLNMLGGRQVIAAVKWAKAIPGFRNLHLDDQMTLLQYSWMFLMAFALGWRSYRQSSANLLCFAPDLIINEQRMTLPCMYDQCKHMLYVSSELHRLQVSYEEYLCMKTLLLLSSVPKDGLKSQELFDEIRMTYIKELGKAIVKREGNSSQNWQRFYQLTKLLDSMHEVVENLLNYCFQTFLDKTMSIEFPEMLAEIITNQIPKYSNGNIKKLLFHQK
# How it was run: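 Agonist mode in a HeLa line carrying a GRE-controlled beta-lactamase reporter. Compounds act for 18 h at 37 C before a 2 h room-temperature FRET substrate step and fluorescence reading.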
# [9] = target: Glucocorticoid receptor (Homo sapiens) (UniProt P04150); assay: qHTS assay to identify small molecule antagonists of the glucocorticoid receptor (GR) signaling pathway (AID 720692; active = well fitted inhibition curve with a large enough effect in the signal ratio in the repeat runs, not every such curve was filed as active; the % refers to the signal ratio)
# How it was run: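 Cells plated, rested 4 h at 37 C/5% CO2; compounds in DMSO pin-transferred; dexamethasone added to 5 nM final; 18 h at 37 C; B/G FRET substrate added, 2 h room temperature; fluorescence measured.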
# [10] = qHTS assay to identify small molecule antagonists of the glucocorticoid receptor (GR) signaling pathway - cell viability counter screen (AID 720693); note: nearly all actives have a fitted effect of over 55% in size
# [11] = qHTS assay for identifying genotoxic compounds that show differential cytotoxicity against isogenic chicken DT40 cell lines with known DNA damage response pathways - wild type cell line (AID 743012); note: nearly all actives have a fitted effect of over 60% in size; note: potency is the fitted concentration of half-maximal effect
# How it was run: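 Cells (DT40 wild type, 300/well) are treated with DMSO-dissolved compounds after a ~0.5 h pre-incubation and kept 40 h at 37 C/5% CO2. Viability is then measured by CellTiter-Glo luminescence following 30 min at room temperature.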
# [12] = qHTS assay for identifying genotoxic compounds that show differential cytotoxicity against isogenic chicken DT40 cell lines with known DNA damage response pathways - Rad54/Ku70 mutant cell line (AID 743015); note: nearly all actives have a fitted effect of over 60% in size; note: potency is the fitted concentration of half-maximal effect
# [13] = qHTS assay to identify small molecule antagonists of the androgen receptor (AR) signaling pathway - cell viability counter screen (AID 743033; note: nearly all actives have a fitted effect of over 45% in size)
# [14] = qHTS assay to identify small molecule antagonists of the androgen receptor (AR) signaling pathway using the MDA cell line - cell viability counter screen (AID 743041; note: nearly all actives have a fitted effect of over 45% in size)
# How it was run: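 Same-well cytotoxicity was assessed by CellTiter-Fluor in MDA-kb2 AR-luc cells after 16 h of compound treatment under R1881 agonism.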
# [15] = qHTS assay to test for compound auto fluorescence at 535 nm (green) in HEK293 cell free culture (AID 720682)
# How it was run: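 Steps: dispense DMEM/10% FBS into empty wells; pin in compound or DMSO; measure fluorescence at 485/535 nm. Values are fluorescein equivalents.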
# [16] = qHTS assay for identifying genotoxic compounds that show differential cytotoxicity against isogenic chicken DT40 cell lines with known DNA damage response pathways - Rev3 mutant cell line (AID 743014); note: nearly all actives have a fitted effect of over 55% in size; note: potency is the fitted concentration of half-maximal effect
# [17] = target: Androgen receptor (Homo sapiens) (UniProt P10275); assay: qHTS assay to identify small molecule agonists of the androgen receptor (AR) signaling pathway using the MDA cell line (AID 743040; note: nearly all actives have a fitted effect of over 20% in size)
# Androgen receptor (Homo sapiens), sequence (P10275 whole entry, looked up): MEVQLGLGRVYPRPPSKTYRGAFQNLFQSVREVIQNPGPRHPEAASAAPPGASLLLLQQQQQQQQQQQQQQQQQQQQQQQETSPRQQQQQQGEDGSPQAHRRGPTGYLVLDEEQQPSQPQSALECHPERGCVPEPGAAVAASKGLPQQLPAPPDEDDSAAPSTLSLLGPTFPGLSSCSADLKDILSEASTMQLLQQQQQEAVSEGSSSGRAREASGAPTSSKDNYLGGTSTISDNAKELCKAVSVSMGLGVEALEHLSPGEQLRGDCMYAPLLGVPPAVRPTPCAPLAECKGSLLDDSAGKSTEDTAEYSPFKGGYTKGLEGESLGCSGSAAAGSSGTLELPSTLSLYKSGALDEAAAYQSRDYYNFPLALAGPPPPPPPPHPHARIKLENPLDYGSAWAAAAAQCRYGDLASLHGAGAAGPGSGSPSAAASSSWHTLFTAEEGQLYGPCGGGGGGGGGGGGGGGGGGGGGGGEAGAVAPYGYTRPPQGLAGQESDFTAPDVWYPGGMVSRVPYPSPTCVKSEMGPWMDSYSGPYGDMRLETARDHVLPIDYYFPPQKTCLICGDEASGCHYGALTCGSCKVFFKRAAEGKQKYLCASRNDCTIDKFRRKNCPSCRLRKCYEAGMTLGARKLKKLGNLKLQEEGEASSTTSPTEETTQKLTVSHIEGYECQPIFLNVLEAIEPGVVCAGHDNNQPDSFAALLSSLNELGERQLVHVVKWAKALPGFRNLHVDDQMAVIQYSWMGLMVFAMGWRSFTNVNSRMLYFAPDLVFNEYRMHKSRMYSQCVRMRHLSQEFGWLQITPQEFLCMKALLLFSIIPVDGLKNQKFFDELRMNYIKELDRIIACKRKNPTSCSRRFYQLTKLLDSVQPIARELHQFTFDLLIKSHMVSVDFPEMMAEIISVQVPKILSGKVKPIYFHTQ
# How it was run: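 Human breast carcinoma MDA-kb2 reporter cells (MMTV-luc, AR/GR elements) were treated for 16 h at 37C in 0% CO2 following a 5 h settling period. Signal was quantified by ONE-Glo luminescence.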
# [18] = target: Androgen receptor (Homo sapiens) (UniProt P10275); assay: qHTS assay to identify small molecule antagonists of the androgen receptor (AR) signaling pathway using the MDA cell line (AID 743042; note: nearly all actives have a fitted effect of over 55% in size)
# How it was run: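 MDA-kb2 breast carcinoma cells carrying MMTV-luciferase (AR/GR responsive) were co-treated with compounds and the agonist R1881 for 16 h at 37C. Inhibition read as ONE-Glo luminescence; CellTiter-Fluor fluorescence measured in parallel for cytotoxicity.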
compound,measurement,setting,value
C=CC(C)(CCC=C(C)C)OC(=O)c1ccccc1 (configuration not stated),outcome,[1],inactive
same,Potency,[2],inactive
same,outcome,[3],inactive
same,outcome,[4],inactive
same,Potency,[5],inactive
same,outcome,[6],inactive
same,Potency,[7],inactive
same,Potency,[8],inactive
same,Potency,[9],inactive
same,Potency,[10],inactive
same,Potency,[11],inactive
same,Potency,[12],27.3 µM (active)
same,Potency,[13],inactive
same,Potency,[14],inactive
O=C(Nc1ccccc1)OCC(CN1CCCCC1)OC(=O)Nc1ccccc1 (configuration not stated),"fluorescence, % of fluorescein",[1],0.0795% [at 18.6 µM]
same,"fluorescence, % of fluorescent control",[2],-0.0858% [at 18.6 µM]
same,activity change,[15],0.0431% [at 18.6 µM]
same,"fluorescence, % of Rose Bengal",[4],0.0349% [at 18.6 µM]
same,"fluorescence, % of fluorescent control",[5],-0.044% [at 18.6 µM]
same,"fluorescence, % of fluorescent control",[7],-0.0488% [at 18.6 µM]
same,Potency,[9],inactive
same,Potency,[11],inactive
same,Potency,[16],inactive
same,Potency,[13],inactive
same,Potency,[14],inactive
Oc1ccc(O)c2c(O)cccc12,outcome,[1],inactive
same,Potency,[2],inactive
same,outcome,[15],inactive
same,outcome,[4],inactive
same,Potency,[5],inactive
same,outcome,[6],inactive
same,Potency,[7],inactive
same,Potency,[8],inactive
same,Potency,[11],inactive
same,Potency,[16],inactive
same,Potency,[12],inactive
same,Potency,[13],inactive
Nc1cnn([C@@H]2O[C@H](CO)[C@@H](O)[C@H]2O)c(=O)n1,outcome,[1],inactive
same,Potency,[2],inactive
same,outcome,[15],inactive
same,outcome,[4],inactive
same,outcome,[6],inactive
same,Potency,[7],inactive
same,Potency,[11],27.3 µM (active)
same,Potency,[12],6.12 µM (active)
same,Potency,[13],inactive
same,Potency,[14],inactive
CC(C)NCC(O)COc1ccc(CC(N)=O)cc1 (configuration not stated),outcome,[1],inactive
same,Potency,[2],inactive
same,outcome,[15],inactive
same,outcome,[3],inactive
same,outcome,[6],inactive
same,Potency,[7],inactive
same,Potency,[10],inactive
same,Potency,[11],inactive
same,Potency,[16],inactive
same,Potency,[12],inactive
same,Potency,[13],inactive
same,Potency,[14],inactive
O=C1c2cccc(O)c2C(=O)c2c(O)cc(CO)cc21,outcome,[1],inactive
same,Potency,[2],inactive
same,outcome,[15],inactive
same,outcome,[4],inactive
same,Potency,[5],inactive
same,outcome,[6],inactive
same,Potency,[7],inactive
same,Potency,[8],inactive
same,Potency,[10],inactive
same,Potency,[11],inactive
same,Potency,[12],24.3 µM (active)
same,Potency,[13],inactive
same,Potency,[14],inactive
CN1CCN(C2=Nc3cc(Cl)ccc3Nc3ccccc32)CC1,outcome,[1],inactive
same,Potency,[2],inactive
same,outcome,[15],inactive
same,outcome,[4],inactive
same,Potency,[5],inactive
same,outcome,[6],inactive
same,Potency,[7],inactive
same,Potency,[8],inactive
same,Potency,[10],inactive
same,Potency,[11],21.1 µM (active)
same,Potency,[16],26.6 µM (active)
same,Potency,[12],26.6 µM (active)
same,Potency,[13],inactive
same,Potency,[14],inactive
O=C(c1ccc(O)cc1)c1ccc(O)cc1,outcome,[1],inactive
same,Potency,[2],inactive
same,outcome,[15],inactive
same,outcome,[4],inactive
same,Potency,[5],inactive
same,outcome,[6],inactive
same,Potency,[7],inactive
same,Potency,[9],inactive
same,Potency,[10],inactive
same,Potency,[11],inactive
same,Potency,[16],inactive
same,Potency,[12],inactive
same,Potency,[13],inactive
same,Potency,[17],inactive
same,Potency,[14],inactive
same,Potency,[18],inactive
CC(O)C1CCCCC1 (configuration not stated),outcome,[1],inactive
same,Potency,[2],inactive
same,outcome,[15],inactive
same,outcome,[4],inactive
same,Potency,[5],inactive
same,outcome,[6],inactive
same,Potency,[7],inactive
same,Potency,[8],inactive
same,Potency,[9],inactive
same,Potency,[10],inactive
same,Potency,[11],inactive
same,Potency,[16],inactive
same,Potency,[12],inactive
same,Potency,[13],inactive
same,Potency,[14],inactive
